Laboratory results reported in PMC5540273 (PLoS ONE, 2017).

system: FLT3; settings: concentration: 1 μM, replicates: in singlicate; n = 1
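Also: KINOMEscan kinase panel screen.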

SMILES | %Inh
Nc1ncnc2c1ncn2-c1ccc(Cl)cc1 [AH2635] | 46%
Nc1nc(-c2ccccc2F)c(-c2ccnc3ccccc23)s1 [GW560459] | 25%
COc1cc2ncn(-c3cc(OCc4ccc(S(C)(=O)=O)cc4)c(C(N)=O)s3)c2cc1OC [GW869979] | 4%
CCC(=O)c1c(-c2ccccc2)c2cc(Cl)ccc2c(=O)n1Cc1cc(C(=O)NC2CC2)n(C)n1 | 0%
Nc1n[nH]c2nnc(-c3ccccc3)c(-c3ccccc3)c12 [GW554060] | 8%
OCCCNc1nccc(-c2c(-c3cccc(C(F)(F)F)c3)nn3cc(C(F)(F)F)ccc23)n1 [GW630813] | 0%
O=C(NCCNc1ccnc(Nc2ccc(F)cc2)n1)Nc1ccc2c(c1)OCO2 [GSK1379882] | 0%
CCC(=O)c1c(-c2ccccc2)c2cc(Cl)ccc2c(=O)n1Cc1cc(S(C)(=O)=O)n(CCC(C)(C)O)n1 | 0%
FC(F)(F)c1ccc(-c2ncn(CCCN3CCOCC3)c2-c2ccncc2)cc1 [SB-217780] | 14%
COC(=O)c1c(-c2ccccc2)c2cc(Br)ccc2c(=O)n1Cc1ccc(S(C)(=O)=O)cc1 | 9%
CCCNC(=O)Nc1ccc(Oc2ncnc3ccn(C)c23)cc1 | 45%
CCn1c(-c2ccoc2)nc2cnccc21 [SB-733887] | 0%
CCn1c(-c2nonc2N)nc2ccccc21 [SB-693162/GW549034] | 20%
Cc1nc(N(C)[C@H]2CN(C(=O)CC#N)CC[C@H]2C)c2cc[nH]c2n1 | 5%
CCC(=O)c1c(-c2ccccc2)c2cc(Cl)ccc2c(=O)n1Cc1ccc(C(=O)O)cc1 | 0%
COc1ccc(Nc2nccc(N3CCC(NS(=O)(=O)c4ccc(NC(C)=O)cc4)C3)n2)cc1 (stereo not shown) [GSK1379729] | 29%
CCc1nc(-c2cccc(C)c2)c(-c2ccncc2)s1 | 0%
COc1cc(Nc2ccnc3ccc(C(F)(F)F)cc23)cc(OC)c1OC [GW577382] | 0%
COc1ccc(-c2cc3c(C)nc(N)nc3n([C@H]3CC[C@H](O)CC3)c2=O)cn1 | 0%

SMILES | %Inh
Cc1ccc(-c2ccc3c(ccc4sc5c(c43)NC[C@@H](C)N=C5N(C)C)n2)cn1 | 0%
Cc1nnc(-c2ccc(C)c(-c3ccc(C(=O)O)cc3)c2)o1 [GW608005] | 0%
COC(=O)c1c(-c2ccccc2)c2cc(C)ccc2c(=O)n1Cc1ccccc1 | 0%
COc1cccc(C2=C(Nc3cccc(C(=O)O)c3)C(=O)NC2=O)c1 [SB-390770] | 0%
Fc1cccc(CSc2nnc(-c3ccc4c(c3)CCO4)o2)c1 | 0%
Cc1cccc(-c2cc(-c3c[nH]nc3-c3ccccn3)ccn2)c1 [GW679395] | 0%
CN(C)c1cc(-c2ccc3c(N)n[nH]c3c2)nc(N)n1 [GSK2219329] | 0%
Cn1c(=O)c(F)c(Nc2ccc(I)cc2F)c2c(=O)n(OC[C@H](O)CO)cnc21 | 0%
Cc1nnc(-c2ccc3ncn(-c4ccc(S(C)=O)cc4)c3c2)o1 (stereo not shown) | 8%
CCC(=O)c1c(-c2ccccc2)c2cc(Cl)ccc2c(=O)n1Cc1cc(S(C)(=O)=O)n(CC(N)=O)n1 | 0%
COc1cccc(-n2cnc3c(N)ncnc32)c1 [SKF-97416] | 28%
CCCC(=O)Nc1n[nH]c2ncc(-c3cccc4ccccc34)cc12 [SB-642057] | 0%
CN1C(=O)C(Nc2cc(Cl)c(O)c(Cl)c2)=C(c2ccc(Cl)cc2)C1=O [SB-404321] | 0%
Nc1nccc2scc(-c3ccc4c(c3)CCN4C(=O)Cc3ccccc3)c12 [GSK2576924] | 0%
CCc1ccc(-c2ccc3c(c2)-c2nn(C)cc2S(=O)(=O)N3C)cc1 | 30%
O=C(NCc1cccs1)c1cc(C(=O)c2c(Cl)cccc2Cl)c[nH]1 [GW823670] | 2%
COC(=O)c1c(-c2ccccc2)c2cc(Br)ccc2c(=O)n1Cc1ccc(NC(=O)CCC(=O)O)cc1 | 6%
COc1ccc(CNC(=O)NC2CCN(c3ccnc(Nc4ccc(F)cc4)n3)C2)cc1 (stereo not shown) [GSK1379706] | 16%
